Inconclusive results are not listed. Calls of active or inactive are those of the source. Cut-off read from the data, not from the text of the source, unless noted: active = inhibition above about 80%; inactive = the rest.
What was measured:
[1] = growth inhibition of DIPG glioma cells, dose response, cell-based, SU-DIPG-XIII, MIPE4.0, CellTiter-Glo, qHTS (AID 1347061; cut-off not given, nearly all actives have AC50 up to about 37 µM;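 note: cells exposed to compound for 48 hours before readout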); conditions: SU-DIPG-XIII viability, CellTiter-Glo ATP luminescence
[2] = SU-DIPG-VI glioma cell viability, MIPE4.0 library, CellTiter-Glo luminescence, qHTS (AID 1347066; cut-off not given, nearly all actives have AC50 up to about 30 µM;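 note: cells exposed to compound for 48 hours before readout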); conditions: CellTiter-Glo ATP luminescence
[3] = growth inhibition of DIPG glioma cells, dose response, cell-based, JHH-DIPG-1, MIPE4.0, CellTiter-Glo, qHTS (AID 1347062; cut-off not given, nearly all actives have AC50 up to about 27 µM;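 for AC50: cells exposed to compound for two days before readout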); conditions: JHH-DIPG-1 viability, CellTiter-Glo ATP luminescence
[4] = growth inhibition of DIPG glioma cells, dose response, cell-based, SU-DIPG-IV, MIPE4.0, CellTiter-Glo, qHTS (AID 1347063; cut-off not given, nearly all actives have AC50 up to about 30 µM;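 note: compound exposure lasted 48 hours before the viability readout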); conditions: SU-DIPG-IV viability, CellTiter-Glo ATP luminescence
[5] = growth inhibition of DIPG glioma cells, dose response, cell-based, SU-DIPG-XIII, MIPE5.0, CellTiter-Glo, qHTS (AID 1347064; cut-off not given, nearly all actives have AC50 up to about 23 µM;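 for AC50: cells exposed to compound for 48 hours before the viability read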); conditions: SU-DIPG-XIII viability, CellTiter-Glo ATP luminescence
[6] = viability loss in pontine glioma line – cell-based, SU-DIPG-XXV, MIPE5.0, CellTiter-Glo, qHTS, dose response (AID 1347065; cut-off not given, nearly all actives have AC50 up to about 26 µM;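 note: cells exposed to compound for 48 hours before ATP readout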); conditions: CellTiter-Glo ATP luminescence
[7] = JHH-DIPG-1 glioma cell viability, MIPE5.0 library, CellTiter-Glo luminescence, qHTS (AID 1347067; cut-off not given, nearly all actives have AC50 up to about 26 µM;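 note: cells exposed to compound for 48 hours before readout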); conditions: JHH-DIPG-1 glioma viability, CellTiter-Glo ATP luminescence
[8] = SU-DIPG-XXV glioma cell viability, MIPE5.0 library, qHTS (AID 1347068; cut-off not given, nearly all actives have IC50 up to about 30 µM)
[9] = sensitizers of A549 cells to miR-34 induction, primary screen, imaging, A549 dox-inducible miR-34, nuclei and caspase counts (AID 1347080;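 active = compounds whose cell count with miR-34 switched on is under 0.7 times the count with it off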); conditions: A549 miR-34 inducible, Hoechst nuclei count, 48 h
[10] = survival rescue of mitochondrial mutant cells in low glucose, primary screen, MELAS cybrids, Rieske KO mouse fibroblasts, CellTiter-Glo (AID 1508586;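 active = mean z-score across replicates of 1.96 or higher in either the MELAS or the Rieske mutant cell line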;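 note: z relative to plate mean and SD of compound and empty wells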)
[11] = LFS_MB_P medulloblastoma growth inhibition, cell-based, chromothripsis tumors, cisplatin or BGB combos (AID 1671449); conditions: LFS_MB_P medulloblastoma cells;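 note: cells exposed for 96 hours; 0% = vehicle DMSO and 100% = killing by high DMSO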
[12] = HDN33 neuroblastoma growth inhibition, cell-based, chromothripsis tumors, cisplatin or BGB combos (AID 1671450); conditions: HDN33 neuroblastoma cells, stronger effect = higher value;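 note: cells exposed to compound for four days; 0% = vehicle DMSO and 100% = cell killing by high DMSO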
[13] = ICB984 medulloblastoma cell growth inhibition, synergistic combos for chromothripsis tumors, cisplatin or BGB combos (AID 1671451; call rule not given here;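 note: cells exposed for 96 hours before readout; 0% = vehicle DMSO and 100% = killing by high DMSO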); conditions: ICB984 medulloblastoma cells, drug combinations, stronger effect = higher value
[14] = LFS_MB_1R medulloblastoma cell growth inhibition, synergistic combos for chromothripsis tumors, cisplatin or BGB combos (AID 1671452); conditions: LFS_MB_1R medulloblastoma cells, stronger effect = higher value;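 note: cells exposed for 96 hours before readout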
[15] = HTB85 osteosarcoma cell growth inhibition, synergistic combos for chromothripsis tumors, BGB or cisplatin IC20 combos (AID 1671453); conditions: HTB85 osteosarcoma cells, drug combinations, stronger effect = higher value;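 note: cells exposed for 96 hours before readout; 0% = vehicle DMSO and 100% = high DMSO killing control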
[16] = CRL2098 osteosarcoma cell growth inhibition, synergistic combos for chromothripsis tumors, BGB or cisplatin IC20 combos (AID 1671454); conditions: CRL2098 osteosarcoma cells, drug combinations, stronger effect = higher value;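 note: cells exposed for 96 h before readout; 0% = vehicle DMSO and 100% = killing by high DMSO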
[17] = HD-MB03 medulloblastoma cell growth inhibition, synergistic combos for chromothripsis tumors, BGB or cisplatin IC20 combos (AID 1671455; in the data active = inhibition above about 83%;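 note: 0% = vehicle DMSO and 100% = high DMSO as cytotoxic control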); conditions: HD-MB03 medulloblastoma cells, stronger effect = higher value
[18] = UWB1.289 ovarian carcinoma cell growth inhibition, synergistic combos for chromothripsis tumors, BGB or cisplatin combos (AID 1671456); conditions: UWB1.289 ovarian carcinoma cells, stronger effect = higher value;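 note: cells exposed to compound for four days; 0% = vehicle DMSO and 100% = killing by high DMSO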
[19] = LFS_MB_2R medulloblastoma cell growth inhibition, synergistic combos for chromothripsis tumors, cisplatin combos (AID 1671457); conditions: LFS_MB_2R medulloblastoma cells, stronger effect = higher value;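 note: cells exposed to compound for four days before readout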
[20] = MDA-MB-436 breast carcinoma cell growth inhibition, synergistic combos for chromothripsis tumors, BGB or cisplatin combos (AID 1671458; call rule not given here;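 note: cells exposed for 96 hours; 0% = vehicle DMSO and 100% = killing by high DMSO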); conditions: MDA-MB-436 breast carcinoma growth inhibition, drug combinations, stronger effect = higher value
[21] = UWB1.289_BRCA1 ovarian cancer growth, cell-based, BGB or cisplatin combinations (AID 1671459); conditions: UWB1.289 BRCA1 ovarian carcinoma, drug combinations, stronger effect = higher value
[22] = human astrocyte viability loss, single and combined drugs, cytotoxicity control for chromothriptic childhood tumor combination screen, cell-based, BGB or cisplatin IC20 combos (AID 1671460); conditions: Human astrocytes, drug combinations, stronger effect = higher value;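 note: cells exposed to compounds for 96 hours before viability readout; 0% = vehicle and 100% = killing control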
[23] = growth inhibition of BT084 medulloblastoma cells, cell-based, ICGC_MB145, cisplatin and BGB IC40 combos (AID 1671461); conditions: drug combinations, stronger effect = higher value;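 note: cells exposed to drugs for 96 hours; 0% = vehicle DMSO and 100% = high DMSO full killing control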
[24] = growth inhibition of RCMB18 medulloblastoma cells, cell-based, cisplatin and BGB IC40 combos (AID 1671462); conditions: stronger effect = higher value;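 note: cells exposed to compound for four days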
[25] = growth inhibition of CRL1545 osteosarcoma cells, cell-based, cisplatin and BGB IC20 combos (AID 1671464); conditions: stronger effect = higher value;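 note: cells exposed to compound for 96 hours before readout; 0% = vehicle DMSO and 100% = high DMSO killing control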
[26] = measured here: combination with BGB IC40, at 0.05 µM
[27] = measured here: with BGB IC20 combination, at 0.5 µM
[28] = measured here: with cisplatin IC20 combination, at 0.5 µM
[29] = measured here: combination with cisplatin, at 0.5 µM
[30] = measured here: combination with cisplatin, at 5 µM

CC(=O)OCC1=C(C(=O)O)N2C(=O)[C@@H](N)[C@@H]2SC1
outcome [1]: inactive | outcome [2]: inactive

CN1CCN(c2ccc([N+](=O)[O-])c3no[n+]([O-])c23)CC1
AC50 [3]: 23.5 µM (active) | AC50 [4]: 16.6 µM (active) | AC50 [5]: 16.6 µM (active) | AC50 [6]: 18.6 µM (active) | AC50 [7]: 23.5 µM (active) | outcome [8]: inactive

C[C@](O)(COc1ccc(C#N)cc1)C(=O)Nc1ccc(C#N)c(C(F)(F)F)c1
outcome [3]: inactive | outcome [4]: inactive | outcome [5]: inactive | outcome [6]: inactive | outcome [2]: inactive | outcome [8]: inactive | fold change ([9]; stronger effect = lower value): 0.889 (inactive) | fold change ([9]; measured here: relative caspase fold change +Dox/-Dox): 1.23 | cell count ([9]; measured here: total cells with miR-34 induction, stronger effect = lower value): 6840 | cell count ([9]; measured here: total cells without miR-34 induction): 7700 | z-score ([10]; MELAS cybrid survival, CellTiter-Glo 48 h, stronger effect = higher value): -0.434 (inactive) | z-score ([10]; Rieske KO mouse fibroblast survival, CellTiter-Glo 72 h): 0.535

CCNC(=O)C[C@@H]1N=C(c2ccc(Cl)cc2)c2cc(OC)ccc2-n2c(C)nnc21
AC50 [3]: 7.43 µM (active) | outcome [2]: inactive | outcome [7]: inactive | outcome [8]: inactive

O=C1CCC[C@@H]2[C@H]3CCCN4CCC[C@@H](CN12)[C@@H]34
outcome [1]: inactive | outcome [3]: inactive | outcome [4]: inactive | outcome [2]: inactive | inhibition ([11]; at 0.5 µM, stronger effect = higher value): -20.9% (inactive) | inhibition ([11]; measured here: combination with BGB IC20, at 0.005 µM): -26.5% | inhibition ([11]; measured here: combination with BGB IC40, at 0.005 µM): -23% | inhibition [11, 26]: -17% | inhibition ([11]; measured here: combination with cisplatin, at 0.5 µM, stronger effect = higher value): -27.3% | inhibition ([11]; measured here: combination with cisplatin, at 5 µM, stronger effect = higher value): 64.5% | inhibition ([12]; BGB combo, at 5 µM): 59.7% | inhibition ([12]; at 0.5 µM): 6.84% (inactive) | inhibition ([12]; cisplatin combo, at 5 µM): 52.4% | inhibition [12, 27]: -9.69% | inhibition [12, 28]: 11.1% | inhibition ([12]; single agent, at 5 µM): 48.2% | inhibition ([13]; BGB IC20 combo, at 0.005 µM): 5.19% | inhibition ([13]; BGB IC40 combo, at 0.005 µM): 0.771% | inhibition ([13]; BGB IC40 combo, at 0.05 µM): 63.2% | inhibition ([13]; at 0.5 µM): -0.41% (inactive) | inhibition ([13]; cisplatin combo, at 0.05 µM): 61.6% | inhibition ([13]; cisplatin combo, at 0.5 µM): 2.95% | inhibition ([13]; cisplatin combo, at 5 µM): -10% | inhibition ([13]; measured here: 5 uM single agent, at 5 µM): 1.92% | inhibition ([14]; at 0.5 µM): 12.9% (inactive) | inhibition [14, 26]: -3.79% | inhibition [14, 29]: 12.5% | inhibition [14, 30]: 79.4% | inhibition ([15]; at 0.5 µM): 0.28% (inactive) | inhibition ([15]; measured here: with BGB IC20, at 0.5 µM): 0.562% | inhibition ([15]; measured here: with BGB IC20, at 5 µM): 39.5% | inhibition ([15]; measured here: with cisplatin IC20, at 0.5 µM): -4.39% | inhibition ([15]; measured here: with cisplatin IC20, at 5 µM): 33.8% | inhibition ([15]; single agent, at 5 µM): 15.4% | inhibition ([16]; at 0.5 µM): 11.9% (inactive) | inhibition ([16]; measured here: combination with BGB at IC20, at 0.5 µM): -8.11% | inhibition ([16]; measured here: combination with cisplatin at IC20, at 0.5 µM): 39.2% | inhibition ([17]; at 0.5 µM): 2.42% (inactive) | inhibition ([17]; measured here: combo with BGB at IC20, at 0.5 µM): 3.91% | inhibition ([17]; measured here: combo with cisplatin at IC20, at 0.5 µM): -1.67% | inhibition ([18]; at 0.5 µM): 2.22% (inactive) | inhibition ([18]; measured here: inhibition with BGB combination, at 0.05 µM): 4.13% | inhibition ([18]; measured here: inhibition with cisplatin combination, at 0.05 µM): 1.55% | inhibition ([19]; at 0.5 µM): 0.58% (inactive) | inhibition [19, 29]: 8.66% | inhibition [19, 30]: 60.9% | inhibition ([20]; at 0.5 µM): -3.03% (inactive) | inhibition ([20]; measured here: BGB combination, at 0.5 µM): -5.75% | inhibition ([20]; measured here: BGB combination, at 5 µM): 1.19% | inhibition ([20]; measured here: cisplatin combination, at 0.5 µM): -10.4% | inhibition ([20]; measured here: cisplatin combination, at 5 µM): 1.01% | inhibition ([21]; BGB combination, concentration series, at 5 µM): 24% | inhibition ([21]; at 0.5 µM): 2.45% (inactive) | inhibition ([21]; cisplatin combination, concentration series, at 5 µM): 16.1% | inhibition ([22]; at 0.5 µM): 2.72% (inactive) | inhibition ([22]; measured here: combo with BGB IC20, at 0.5 µM): 3.13% | inhibition ([22]; measured here: combo with cisplatin IC20, at 0.5 µM): 4.87% | inhibition ([23]; at 0.5 µM): 3.62% (inactive) | inhibition ([23]; cisplatin combination, at 0.5 µM): 3.61% | inhibition ([23]; cisplatin combination, at 5 µM): 62.6% | inhibition ([23]; measured here: BGB IC40 combination 0.05 uM, at 0.05 µM): -11% | inhibition ([23]; single agent, at 5 µM): 75.7% | inhibition ([24]; at 0.5 µM): -5.51% (inactive) | inhibition ([24]; cisplatin combo, at 5 µM): 33.7% | inhibition ([24]; measured here: BGB IC40 combination, at 0.05 µM): -15.6% | inhibition [24, 29]: -27.9% | inhibition ([24]; single agent, at 5 µM): 31.3% | inhibition ([25]; at 0.5 µM): 8.42% (inactive) | inhibition [25, 27]: -16.4% | inhibition [25, 28]: 19.6% | inhibition ([25]; single agent, at 0.05 µM): -32.9% | inhibition ([25]; single agent, at 5 µM): -58%

From PubChem BioAssay
